In PubChem BioAssay AID1117293 (Broad Institute, 2014):
Potency and affinity values are given separately. Records with an inconclusive call do not appear. Where a call stands in place of a potency, no number is given. Active and inactive are the calls of the source.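 Rule for the calls: active = cytotoxic in every repeat run, with fitted half-maximal concentration at most twice the top tested dose; inconclusive = runs disagree, or flat partial drop, or poor curve fit; inactive = inactive in every run.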

Experiment: embryonic kidney cell viability loss – CellTiter-Glo luminescence, dry powder, set 20, cytotoxicity control, dose response (AID 1117293)
Details: HEK293T viability, CellTiter-Glo ATP luminescence, 72 h; series mostly up to 26 µM

SMILES	outcome
CC(=O)N1CCN(C(=O)C2(NC(=O)Nc3ccccc3C(F)(F)F)CCCCC2)CC1	inactive
O=[N+]([O-])c1ccc(S(=O)(=O)Nc2cc(C(F)(F)F)ccc2N2CCCCC2)c([N+](=O)[O-])c1	inactive
CC(=O)N1CCN(C(=O)C2(NC(=O)Nc3ccc(F)cc3)CCCCC2)CC1	inactive
O=S(=O)(Nc1cc(C(F)(F)F)ccc1N1CCCCC1)c1ccc(Cl)cc1	inactive
CC(=O)N1CCN(C(=O)C2(NC(=O)Nc3ccc(C(F)(F)F)cc3)CCCCC2)CC1	inactive
Cc1ccc(NC(=O)NC2(C(=O)N3CCOCC3)CCCCC2)cc1	inactive
CC(=O)N1CCN(C(=O)C2(NC(=O)Nc3ccc(C(C)C)cc3)CCCC2)CC1	inactive
COc1ccc(C(=O)Nc2cc(C)ccc2N2CCCCC2)cc1S(=O)(=O)O	inactive
COc1ccc(C(=O)O)cc1S(=O)(=O)Nc1cc(C(F)(F)F)ccc1N1CCN(C(C)=O)CC1	inactive
COc1ccc(C(=O)O)cc1S(=O)(=O)Nc1cccc(N2CCCCC2)c1C(F)(F)F	inactive
Cc1ccc(NC(=O)NC2(C(=O)N3CCNCC3)CCCCC2)cc1	inactive
NC(=NCCc1c[nH]c2ccccc12)NS(=O)(=O)c1cc(F)ccc1F	inactive
COc1ccc(C(=O)Nc2cc(F)ccc2N2CCCCC2)cc1S(=O)(=O)O	inactive
Cn1cnc(S(=O)(=O)Nc2cc(C(F)(F)F)ccc2N2CCCCC2)c1	inactive
O=C(Nc1cc(C(F)(F)F)ccc1N1CCCCC1)c1ccc(S(=O)(=O)O)cc1	inactive
CC(=O)N1CCN(C(=O)C2(NC(=O)Nc3ccc(C(F)(F)F)cc3)CCCC2)CC1	inactive
